Experimental data reported in publication PMC4336329 (PLoS ONE, 2015).
Out of some 310,000 compounds screened, about 2,200 (0.71%) showed an effect of 50% or more. The effect is printed as a negative number. The list comes from a sample in which strong results are over-represented; it also holds similar structures and randomly drawn compounds.

What follows are compounds tested against human ether-à-go-go-related gene (hERG) potassium channel (human, UniProt Q12809) (assay: primary screen, population patch clamp on CHO cells stably expressing hERG; higher = less effect of the substance).
Sequence of human ether-à-go-go-related gene (hERG) potassium channel (Q12809 whole entry, looked up): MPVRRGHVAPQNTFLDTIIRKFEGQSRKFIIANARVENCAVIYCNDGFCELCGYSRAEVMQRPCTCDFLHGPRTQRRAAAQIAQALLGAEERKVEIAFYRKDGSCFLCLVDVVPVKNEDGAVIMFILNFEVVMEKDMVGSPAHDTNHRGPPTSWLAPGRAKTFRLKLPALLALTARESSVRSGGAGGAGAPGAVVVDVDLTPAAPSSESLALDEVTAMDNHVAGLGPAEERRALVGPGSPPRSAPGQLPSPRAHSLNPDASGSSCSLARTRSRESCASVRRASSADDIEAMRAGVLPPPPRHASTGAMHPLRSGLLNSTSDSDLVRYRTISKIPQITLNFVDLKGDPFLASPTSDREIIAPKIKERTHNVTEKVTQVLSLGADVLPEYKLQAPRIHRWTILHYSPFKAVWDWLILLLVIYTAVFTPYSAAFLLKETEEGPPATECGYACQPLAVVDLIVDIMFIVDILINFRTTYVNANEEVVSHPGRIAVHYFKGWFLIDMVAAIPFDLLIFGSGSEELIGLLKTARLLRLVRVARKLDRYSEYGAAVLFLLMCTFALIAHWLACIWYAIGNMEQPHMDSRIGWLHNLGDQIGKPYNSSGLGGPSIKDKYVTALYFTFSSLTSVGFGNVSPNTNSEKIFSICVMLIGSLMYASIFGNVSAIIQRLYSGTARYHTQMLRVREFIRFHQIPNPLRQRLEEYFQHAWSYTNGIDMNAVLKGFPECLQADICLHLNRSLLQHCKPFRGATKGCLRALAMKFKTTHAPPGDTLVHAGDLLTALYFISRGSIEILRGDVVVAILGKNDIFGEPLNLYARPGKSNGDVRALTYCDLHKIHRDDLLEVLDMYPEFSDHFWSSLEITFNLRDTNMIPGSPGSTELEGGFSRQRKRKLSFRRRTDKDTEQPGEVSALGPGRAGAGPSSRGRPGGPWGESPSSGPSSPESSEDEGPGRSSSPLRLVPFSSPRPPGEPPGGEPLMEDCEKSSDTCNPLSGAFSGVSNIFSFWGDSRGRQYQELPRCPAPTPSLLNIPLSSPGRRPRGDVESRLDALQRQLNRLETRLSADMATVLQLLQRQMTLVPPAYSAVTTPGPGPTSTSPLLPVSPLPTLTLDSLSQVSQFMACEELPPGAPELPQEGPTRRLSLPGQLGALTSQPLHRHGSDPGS

Row | Compound | hERG current change (%, negative = inhibition) at 1uM [%]
1 | Cc1occc1-c1nnc(SCC(=O)Nc2ccccc2)n1CCc1ccccc1 | -20.1
2 | O=S(=O)(c1ccc(Cl)cc1)N1CCN(C2CCN(Cc3ccccc3)CC2)CC1 | -59
3 | O=C(NCCc1ccccc1F)/C(=C/c1cccnc1)NC(=O)c1ccccc1 | -3.24
4 | Cc1ccc(Cn2c(SCCN3CCCCC3)nc3c2c(=O)[nH]c(=O)n3C)cc1 | -77.5
5 | CCc1ccc2[nH]c(=O)c(CN(CCN3CCCC3)C(=O)NC3CCCCC3)cc2c1 | -8.52
6 | OC(CNCC1(N2CCCCC2)CCCCC1)COc1ccc(Cl)cc1Cl (stereo not shown) | -74.2
7 | CC(=O)Oc1ccc(/C=C(\NC(=O)c2ccco2)C(=O)NCc2ccccc2)cc1 | -58.9
8 | C/C(=N\NC(=O)c1ccc(CN2CCOCC2)cc1)c1ccc([N+](=O)[O-])cc1 | 10
9 | CCN(c1ccccc1)S(=O)(=O)c1cccc(C(=O)NCC2(N(C)C)CCCCC2)c1 | -11
10 | N#Cc1c2c(c(Nc3ccc(O)cc3)n3c1nc1ccccc13)CCC2 | 11.7
11 | O=C(Oc1ccc(OC(=O)c2ccncc2)cc1)c1ccncc1 | 0.316
12 | O=C(O)C(=O)O.O=[N+]([O-])c1ccc(OCCN2CCNCC2)cc1 | -52.2
13 | CCCN=Cc1c(CCC)[nH]n(-c2nc3ccccc3s2)c1=O | -4.61
14 | CCN(CC)/C(N)=N/c1nc(C)cc(C)n1 | 3.23
15 | Cc1cccn2c(=O)c3cc(C(=O)NCCN4CCOCC4)c(=N)n(CCCN4CCOCC4)c3nc12 | 16.7
16 | C/C(=N\NC(=O)COc1c(C)cccc1C)c1cccs1 | 8.57
17 | COC(=O)c1ccc(CSc2nncn2C)cc1 | -4.1
18 | N#C/C(=C\c1ccc(OCCN2CCOCC2)cc1)C(=O)Nc1ccccc1F | 12.6
19 | N=c1c(C(=O)NCC2CCCO2)cc2c(=O)n3ccccc3nc2n1C1CCCC1 (stereo not shown) | -72.2
20 | COC(=O)c1cccc(OCC(O)Cn2ccnc2)c1 (stereo not shown) | 0.869
21 | CCOC(=O)c1ccc2c(c1)n(CC)c(/C=C/N(C)c1ccccc1)[n+]2CC.[I-] | -66.2
22 | COc1ccc(S(=O)(=O)N2CCN(C)CC2)c2ccccc12 | 9.59
23 | Nc1cccc2c1C(=O)N(C(=O)c1cccc(S(=O)(=O)N3CCCC3)c1)C2=O | 12.5
24 | Cc1ccc(NC(=O)CSCC(=O)NCc2cccc(C(F)(F)F)c2)cc1 | 6.6
25 | CCCNC(=O)C1(CC2CC(c3ccccc3)=NO2)CCN(C(=O)CCCCCBr)CC1 (stereo not shown) | -5.35
26 | COc1cccc(-n2c(Cc3cc(=O)[nH]c(=O)[nH]3)nnc2SC(C)C)c1 | 2.56
27 | CCn1nc(C)c(/C=N/NC(=O)CSc2ccccn2)c1C | 10.3
28 | COc1cc(C(=O)Nc2ccc(C)cc2)c2ccccc2n1 | 7.49

Row | Compound | hERG current change (%, negative = inhibition) at 1uM [%]
29 | OCCC1CN(Cc2cccn2-c2cccnc2)CCN1Cc1ccc(F)cc1 (stereo not shown) | -21.4
30 | COCCN(CC1CCCN(C2Cc3ccccc3C2)C1)C(=O)CSC (stereo not shown) | 7.99
31 | c1ccc(CNCc2ccc3c(c2)OCO3)nc1 | 11
32 | CCc1ccc(NC(=O)C(=O)NCCN2CCN(Cc3ccc([N+](=O)[O-])cc3)CC2)cc1 | -67.4
33 | CCc1ccc2oc(-c3cc(N)ccc3Cl)nc2c1 | 12
34 | CCOc1ccccc1CN1CCN(Cc2nc3c(s2)CCCC3)CC1CCO (stereo not shown) | -26.6
35 | COc1cc2ncc(C(=O)c3ccccc3)c(N3CCN(Cc4ccccc4)CC3)c2cc1OC | 8.52
36 | CCCCN(C)CCNC(=O)CN1C(=O)CSc2ccc(S(=O)(=O)N3CCCCC3)cc21 | -6.21
37 | Cc1cccc(C)c1Nc1nnc(SCC(=O)c2ccc(Br)s2)s1 | 12.4
38 | CCOC(=O)C1(CCCc2ccccc2)CCN(Cc2cnn(C)c2)CC1 | -46.4
39 | COCCn1c(SCC(=O)N2CCC(C)CC2)nc2ccccc2c1=O | -57.9
40 | C=CCn1c(=N)c(C(=O)NCCCOC)cc2c(=O)n3ccccc3nc21 | -22.3
41 | COc1ccc(-c2oc3ncn(CCN4CCOCC4)c(=N)c3c2-c2ccc(OC)cc2)cc1 | -7.75
42 | COc1ccc(/C=C2\SC(=S)N(N3CCOCC3)C2=O)c(OC)c1 | 10.2
43 | Cc1ccc(C(=O)N/C(=C/c2ccc(-c3ccc(Br)cc3)o2)C(=O)NC2CCS(=O)(=O)C2)cc1 (stereo not shown) | 3.65
44 | CCn1c(=O)c(C(=O)CN2CCN(Cc3ccc4c(c3)OCO4)CC2)c(N)n(Cc2ccccc2)c1=O | -67.4
45 | O=C(CSc1nnc(-c2cccnc2)n1-c1ccccc1)NCc1ccc2c(c1)OCO2 | -47.9
46 | CC1CCCC(C)N1CCCNC(=O)CN1C(=O)c2cccnc2Oc2ccc(Cl)cc21 (stereo not shown) | 6.15
47 | Cc1ccccc1NS(=O)(=O)c1ccc(OCC(=O)NCc2ccccn2)cc1 | 3.12
48 | Cc1cccc(-c2nc(CN3CCCC(C(=O)NC4CCCC4)C3)c(C)o2)c1 (stereo not shown) | -26.4
49 | COc1ccc(CCN(C)C2CCCN(S(C)(=O)=O)C2)cc1OC (stereo not shown) | 6.5
50 | COc1cc(C(=O)N2CCC(n3cnc4cc(F)ccc43)CC2)cc(OC)c1OC | -9.25
51 | NC(=O)c1cc(S(=O)(=O)N2CCN(c3ccc([N+](=O)[O-])cc3)CC2)cs1 | -59.3
52 | COc1ccc(CNC(=O)CCC(=O)N2CC(C)Oc3ccccc32)cc1 (stereo not shown) | -0.874
53 | CCOc1ccc(CN2CCN(Cc3cccc4c3OCO4)CC2CCO)cc1 (stereo not shown) | -64.9
54 | Cc1ccc(C(=O)N/C(=C\c2ccc(Cl)cc2)C(=O)NCCCN2CCOCC2)cc1 | -78.6
55 | Cc1nn(-c2cccc(Cl)c2)c2c1C(c1ccncc1)C(C#N)=C(N)O2 (stereo not shown) | 5.94
